KB-3-1 tox: qHTS assay for MDR1-selective chemotherapeutics: Primary screen using the parental adenocarcinoma cell KB-3-1; KB-3-1 viability, CellTiter-Glo ATP luminescence, 72 h; Potency, µM (series often up to 46.1 µM), hits mostly cytotoxic; AID 1347075, 2019; hit rate 1.4% among 400,000; note: % is set by controls: 0 for no effect and ±100 for the full control effect; nearly all actives have a fitted effect of over 60% in size
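KB-3-1 parental drug-naive adenocarcinoma cells in DMEM/10% FBS, incubated 72 h at 37 C with pin-transferred compounds across a concentration series. Viability by CellTiter-Glo luminescence; concentration-response curves fitted after normalization.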
HT1080-NT tox: qHTS for induction of synthetic lethality in tumor cells producing 2HG: qHTS for the HT-1080-NT fibrosarcoma cell line. HT-1080-NT fibrosarcoma viability, CellTiter-Glo ATP luminescence, 48 h. Potency, µM (top dose mostly 46.1 µM), for the others: at the top dose activity, negative = less viability, usual class: cytotoxic. hit rate 1.6% among 360,000. AID 686970, 2013;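 note: NT is the 2HG producing partner of a matched IDH1 knockdown line; 0% = DMSO-treated cells and -100% = media-only wells without cells; nearly all actives have a fitted effect of over 55% in size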
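Luminescent CellTiter-Glo readout after 48 hours of compound exposure at 37 degrees C defined viability of HT-1080-NT cells. Activity was normalized to DMSO wells and cell-free media wells; concentration-response curves were fitted and assigned curve classes.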
KB-V1 cytotox: qHTS assay for MDR1-selective chemotherapeutics: Primary screen using the drug-selected MDR subline cells KB-V1. KB-V1 MDR cells viability, CellTiter-Glo, 72 h. Potency, µM (series often up to 46.1 µM), actives largely listed as cytotoxic. hit rate 3.4% among 400,000; note: % is set by controls: 0 for no effect and ±100 for the full control effect; nearly all actives have a fitted effect of over 60% in size
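Following 72 h at 37 degrees C with compound, KB-V1 cell viability was read by CellTiter-Glo luminescence, medium being phenol-red-free DMEM plus 10% FBS; concentration-response parameters came from normalized, curve-fitted qHTS data.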
SW480 rerep: A quantitative high throughput screen for small molecules that induce DNA re-replication in SW480 colon adenocarcinoma cells | SW480 DNA re-replication, Hoechst DNA content imaging, 48 h | Potency, µM (doses to about 46.1 µM), for inactives: at the highest dose re-replication activation, most hits filed as activators | hit rate 1.8% among 340,000; note: % of control where 0% means no effect; nearly all actives have a fitted effect of over 55% in size
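Image-based read-out: total Hoechst fluorescence of nuclei (405 nm excitation, 500-530 nm emission), with hits raising the fraction of high-intensity nuclei. SW480 colon cells incubated 48 hr with compounds at 37 C.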
MCF10A rerep: A quantitative high throughput screen for small molecules that induce DNA re-replication in MCF 10a normal breast cells; hit rate 2.9% among 350,000; AID 624296, 2012; Potency, µM (doses to about 46.1 µM), for inactives: at the top dose activity, positive = re-replication, actives largely listed as activators; MCF 10A DNA re-replication, Hoechst nuclear intensity, 48 h; note: % of control where 0% means no effect; nearly all actives have a fitted effect of over 50% in size
HT1080 IDH1KD tx: qHTS for induction of synthetic lethality in tumor cells producing 2HG: qHTS for the HT-1080-IDH1KD cell line; HT-1080 IDH1 knockdown viability, ATP luminescence, 48 h; Potency, µM (titrated, usually from 46.1 µM), for the others: top-dose activity, negative = toxicity, hits mostly cytotoxic; hit rate 2% among 360,000;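 note: 0% = DMSO wells and -100% = cell-free medium wells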
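In this qHTS, HT-1080 cells depleted of IDH1 are exposed for 48 h at 37 °C to compound titrations. Toxicity is scored from CellTiter-Glo luminescence, with DMSO as full viability and medium alone as none.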
Numbers without * were called inactive; i = inactive; ? = inconclusive; . = no result shown. Hits are enriched below; roughly 8% of the tested compounds scored in any of these assays. Calls come from the whole dose curve; as a rule, active = well fitted curve in the direction sought with a large enough effect; inconclusive = small, poorly fitted or top-dose-only effect, or another doubt; inactive = no such curve, though single readings can be large; an effect the other way counts as inactive or inconclusive. Potency is the fitted concentration of half-maximal effect.

SMILES	KB-3-1 tox	HT1080-NT tox	KB-V1 cytotox	SW480 rerep	MCF10A rerep	HT1080 IDH1KD tx
COC(=O)c1cc(C(=O)c2cc(F)ccc2O)cn2c(=O)c3c(C)c(C)sc3nc12	i	-0.8%	i	?	3.66µM*	0.1%
Cc1ccccc1C(=O)OCc1cc(=O)n2nc(C3CCCCC3)sc2n1	i	.	i	.	.	.
CCCCn1cc(S(=O)(=O)c2ccc(Cl)cc2)c(=O)c2cc(F)c(N3CCCC(C)C3)cc21 (centres undefined)	i	.	i	.	.	.
O=C(Nc1ccc2c(c1)OCO2)C1Cc2c(-c3ccc(Cl)cc3)ccnc2O1 (centres undefined)	i	23.1µM*	i	.	.	?
O=C(Nc1ccc(C(=O)OCc2cc(=O)n3nc(C4CC4)sc3n2)cc1)c1ccccc1	i	.	i	.	.	.
O=S(=O)(c1ccc(Cl)cc1)N1CN(CC2CCCO2)c2nc3ccccc3nc21 (centres undefined)	i	-9.0%	i	-14.8%	3.8%	-3.9%
O=c1c(N2CCCCC2)csc2ccc(F)cc12	i	.	i	.	.	.
CN(C)CCCNC(=O)/C=C/c1ccc2c(c1)OCO2	i	6.8%	i	-2.8%	12.8%	1.7%
CCC(C)C1NC(=O)C(CCNCS(=O)(=O)O)NC(=O)C(NC(=O)C(CCNCS(=O)(=O)O)NC(=O)C(NC(=O)C(CCNCS(=O)(=O)O)NC(=O)CCCCC(C)C)C(C)O)CCNC(=O)C(C(C)O)NC(=O)C(CCNCS(=O)(=O)O)NC(=O)C(CCNCS(=O)(=O)O)NC(=O)C(C(C)CC)NC1=O (centres undefined)	.	.	.	3.2%	?	.
C=CCc1cccc2cc(-c3nc4ccc(C(=O)O)cc4[nH]3)c(=O)oc12	i	.	i	.	.	.
COc1cccc(CN2C(=O)C3(SCC(=O)N3c3ccc(C(C)C)cc3)c3ccccc32)c1 (centres undefined)	?	.	18.4µM*	.	.	.
Cc1cc(C)cc(NC(=O)c2cn3c4c(ccc(Cl)c4c2=O)OC(C)C3)c1 (centres undefined)	i	.	i	.	.	.
O=C(NCC(c1cccs1)N1CCOCC1)c1cc(S(=O)(=O)N2CCOCC2)ccc1F (centres undefined)	i	8.0%	i	3.26µM*	21.6%	2.0%
Cc1ccc(C)c(-n2c(=O)c(C#N)cc3c(=O)n4ccccc4nc32)c1	i	-3.7%	?	3.7%	?	6.5%
Cc1ccc(NS(=O)(=O)c2cccc(C(=O)Nc3cc(C)on3)c2)cc1	i	-1.7%	4.61µM*	?	8.1%	-4.0%
Cn1c(SCC(=O)NCC2CCCO2)ncc(C(=O)Nc2ccc(Cl)cc2)c1=O (centres undefined)	?	-0.5%	i	4.61µM*	18.4µM*	3.2%
COc1cc(C2CC(c3ccccc3)=NN2c2ccccc2)ccc1OCC(=O)O (centres undefined)	i	0.8%	?	16.4µM*	4.11µM*	-9.3%
Cc1ccc(C(=O)Nc2ccccc2C(=O)NCc2ccccc2)cc1	i	-0.5%	4.61µM*	11.3%	6.0%	3.2%
Cc1cc(C)nc(NC(=NCc2ccc3c(c2)OCO3)NC(=O)Nc2ccccc2)n1	i	-27.1%	i	-1.1%	?	?
COc1ccc(CNC(=O)C(C#N)c2nc3ccccc3nc2N2CCN(C)CC2)cc1 (centres undefined)	i	-4.6%	i	1.2%	2.0%	-3.6%
Cc1ccc(S(=O)(=O)NC2=C(N3CCN(c4ccccc4F)CC3)C(=O)c3ccccc3C2=O)cc1	?	13.7%	?	0.8%	13.7%	16.6%
COc1ccc(-c2cc(C(=O)OCC(=O)N3CCCC3)c3ccccc3n2)cc1	i	?	?	-0.1%	-2.4%	?
CCOC(=O)COc1ccc(C)cc1C(=O)c1ccn2nc(-c3ccc(C)cc3)cc2n1	i	.	i	.	.	.
Cc1cc(C(=O)N/N=C/c2ccc(-c3cccc([N+](=O)[O-])c3)o2)n[nH]1	i	8.4%	i	3.9%	6.3%	2.5%
O=C(N/N=C/c1ccccn1)c1cc(-c2ccc3ccccc3c2)n[nH]1	i	?	i	?	?	16.4µM*
SMILES	KB-3-1 tox	HT1080-NT tox	KB-V1 cytotox	SW480 rerep	MCF10A rerep	HT1080 IDH1KD tx
CCN(C(=O)c1cnc(N2CCOCC2)c2ccccc12)c1cc(C)ccc1C	i	.	i	.	.	.
CCc1nc2ccc(C(=O)NCCc3ccc(OC)c(OC)c3)cc2nc1CC	i	-1.9%	i	2.4%	9.4%	-1.5%
Cc1ccc(-c2cnc(NCc3c(F)cccc3Cl)n2C)cc1	i	.	i	.	.	.
CCN(C(=O)c1nn(-c2ccc(OC)c(Cl)c2)c(=O)c2c1c1ccccc1n2C)c1cc(OC)ccc1OC	i	.	i	.	.	.
COc1ccc(-c2cc(C(F)(F)F)n3nc(C(=O)Nc4cc(C)ccc4C)cc3n2)cc1	?	.	i	.	.	.
CC1CCCCC1NC(=O)/C(C#N)=C/c1ccc2c(c1)OCCO2 (centres undefined)	18.4µM*	-13.7%	?	?	14.1%	-8.7%
Cc1cc(Cl)ccc1-c1cc2nc(NCCCN(C)C)n(C)c(=O)c2s1	i	18.4µM*	i	.	.	18.4µM*
O=S(=O)(c1ccccc1)c1nc(-c2ccc(F)cc2)oc1NCC1CCCO1 (centres undefined)	i	1.7%	3.66µM*	-1.5%	3.7%	2.4%
CC(C)NC(=O)c1ccc(C2SCC(=O)N2Cc2ccccc2)cc1 (centres undefined)	i	0.0%	i	11.0%	7.31µM*	6.5%
CCc1nc(SCC(=O)N2CCN(c3ccccc3)CC2)c2oc3ccccc3c2n1	i	7.4%	13µM*	-1.6%	9.2µM*	-17.3%
Cc1cc(C)c(Cn2c3ccccc3c3cnn(CC(=O)NCCc4ccccc4)c(=O)c32)c(C)c1	i	.	i	.	.	.
COc1ccc(CNC(=O)CSc2ncc3c(n2)-c2cc(Cl)ccc2N(C)S3(=O)=O)cc1	i	.	i	.	.	.
CC(=O)N1CCc2nc3sc(C(=O)Nc4ccc(Cl)cc4F)c(N)c3c(C(F)(F)F)c2C1	i	.	i	.	.	.
O=C(NCCN1C(=O)S/C(=C\c2ccc(OC(F)F)cc2)C1=O)c1cnccn1	5.8µM*	?	8.2µM*	5.8µM*	5.8µM*	?
COCCN(Cc1cc2cc3c(cc2nc1Cl)OCO3)C(=O)Nc1ccc(F)cc1	16.4µM*	-4.2%	?	19.4%	-6.1%	17.3%
CCOc1ccccc1C(=O)N1CC(=O)Nc2ccc(C)cc2C1c1ccccc1 (centres undefined)	i	.	i	.	.	.
CC(C)(C)c1ccc(C2=CC(c3ccccc3F)n3ncnc3N2)cc1 (centres undefined)	?	-1.9%	i	-5.6%	-1.3%	-0.4%
